GPR151 ag = activators of human GPR151, primary screen, cell-based, PathHunter beta-arrestin, luminescence | PathHunter beta-arrestin GPR151 cells | 650,000 compounds, 1% hits | activation, % at 11.2 µM; in the data active = activation above about 4.9%
Target sequence (Q8TDV0 whole entry, looked up): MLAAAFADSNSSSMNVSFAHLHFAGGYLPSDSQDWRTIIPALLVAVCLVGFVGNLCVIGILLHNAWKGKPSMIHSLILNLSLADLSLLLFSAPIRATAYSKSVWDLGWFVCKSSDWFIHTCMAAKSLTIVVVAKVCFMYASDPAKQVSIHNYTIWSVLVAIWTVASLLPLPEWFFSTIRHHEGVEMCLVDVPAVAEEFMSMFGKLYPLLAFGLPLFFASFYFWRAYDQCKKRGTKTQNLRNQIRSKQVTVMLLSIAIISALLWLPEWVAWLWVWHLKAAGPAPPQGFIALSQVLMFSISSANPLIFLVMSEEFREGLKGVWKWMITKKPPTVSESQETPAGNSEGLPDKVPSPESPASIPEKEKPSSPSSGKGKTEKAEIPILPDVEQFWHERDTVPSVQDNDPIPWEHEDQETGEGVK
MITF inh = MITF inhibitors, primary screen, biochemical, AlphaScreen, human. 650,000 compounds, 0.91% hits. AlphaScreen MITF homodimerization, bead proximity signal. inhibition, % at 2.6 µM. AID 1259374, 2018. Microphthalmia-associated transcription factor (Homo sapiens), O75030; in the data active = inhibition above about 50%
TEAD-YAP inh = TEAD-YAP interaction inhibition, primary screen, TEAD-YAP interaction inhibitor project, luminescence, HEK-TIYL cells | TEAD-Gal4/YAP UAS-luciferase luminescence | inhibition, % at 9.12 µM | 640,000 compounds, 1.4% hits | AID 1259422, 2018; in the data active = inhibition above about 32%
FBW7 act = FBW7 E3 ligase activators, primary screen, biochemical, AlphaScreen, human; F-box/WD repeat-containing protein 7 (Homo sapiens), Q969H0; AlphaScreen FBW7–phospho-cyclin E peptide binding, activator screen; normalized activity (activation), % at 26.1 µM; 650,000 compounds, 0.13% hits; AID 1259310, 2017; in the data active = normalized activity above about 1.9%;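 note: purified mutant Fbw7 with reduced substrate affinity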
MITF confirm = MITF inhibitors, retest of hits, confirmation, biochemical, AlphaScreen, triplicate | inhibition, % at 2.6 µM | 4,700 compounds, 16% hits | shares compounds with MITF inh | AlphaScreen MITF homodimerization, biotin/His-MITF beads | AID 1259372, 2018;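 active = inhibition above a cutoff derived from the DMSO control wells, cut at about 28% in these data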;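 note: inhibitors lower the bead chemiluminescence by keeping MITF from dimerizing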
AlphaScreen intf2 = AlphaScreen optical interference compounds, counter-screen for MITF inhibitor project, biochemical, triplicate; shares compounds with MITF inh; LysRS AlphaScreen counterscreen, signal interference; inhibition, % at 2.6 µM; 4,700 compounds, 7.6% hits;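 active = inhibition above a cutoff derived from the DMSO control wells, cut at about 30% in these data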
Hits are given with their value. Sampled rows, rich in hits. Any-hit rate of the full collection: about 3.5%.

What do the screens show for `CCN(CC(=O)Nc1ccccc1OC)CC(=O)Nc1ccccc1-c1ccccc1`?
GPR151 ag: inactive; MITF inh: 82; TEAD-YAP inh: 44; FBW7 act: inactive; MITF confirm: inactive; AlphaScreen intf2: inactive

What do the screens show for `CCc1ccc(CN2CCN(C(=O)CC(C)C)CC2)cc1`?
GPR151 ag: inactive; MITF inh: 58; TEAD-YAP inh: inactive; FBW7 act: inactive; MITF confirm: inactive; AlphaScreen intf2: inactive

Results for O=C(Cn1cccc1)NCc1ccc(F)cc1 ?
GPR151 ag: inactive; MITF inh: inactive; TEAD-YAP inh: inactive; FBW7 act: inactive

What do the screens show for `CCCNc1ncnc2nc(-c3cccc(C(C)=O)c3)[nH]c12`?
GPR151 ag: inactive; MITF inh: inactive; TEAD-YAP inh: inactive; FBW7 act: inactive

What do the screens show for `CC(C)NC(=O)c1ccc2c(=O)n(CCC3=CCCCC3)c(=S)[nH]c2c1`?
GPR151 ag: inactive; MITF inh: 83.9; TEAD-YAP inh: inactive; FBW7 act: inactive; MITF confirm: inactive; AlphaScreen intf2: inactive

What do the screens show for `Clc1cccc(N2CCN(Cn3cnc4ccccc43)CC2)c1`?
GPR151 ag: inactive; MITF inh: inactive; TEAD-YAP inh: inactive; FBW7 act: inactive

How did CN(C)c1ccc(/C=C2/C(=O)NC(=S)N(c3cccc(F)c3)C2=O)cc1 do in these assays?
GPR151 ag: inactive; MITF inh: inactive; TEAD-YAP inh: inactive; FBW7 act: inactive

What do the screens show for `CCOC(=O)C1=C(C)NC2=C(C(=O)CC(c3ccc(OC)cc3)C2)C1c1cccc([N+](=O)[O-])c1` (stereo not given)?
GPR151 ag: inactive; MITF inh: inactive; TEAD-YAP inh: inactive; FBW7 act: inactive

Results for CCc1cc2c(cc3c(=O)n(CC(=O)N(CC)Cc4ccccc4)ncn32)s1 ?
GPR151 ag: inactive; MITF inh: 71; TEAD-YAP inh: inactive; FBW7 act: inactive; MITF confirm: inactive; AlphaScreen intf2: inactive

What do the screens show for `CCN1CCN(C/C=C/c2ccccc2OC)CC1`?
GPR151 ag: inactive; MITF inh: 51; TEAD-YAP inh: inactive; FBW7 act: inactive; MITF confirm: inactive; AlphaScreen intf2: inactive

Results for COC(=O)c1c(NC(=O)/C=C/C(=O)O)sc2c1CCN(C(C)=O)C2 ?
GPR151 ag: inactive; MITF inh: 83; TEAD-YAP inh: inactive; FBW7 act: inactive; MITF confirm: inactive; AlphaScreen intf2: inactive

Results for COc1ccc(-c2n[nH]c(=S)n2/N=C/c2cc(OC)ccc2OC)cc1 ?
GPR151 ag: inactive; MITF inh: 55; TEAD-YAP inh: inactive; FBW7 act: inactive; MITF confirm: inactive; AlphaScreen intf2: inactive

What do the screens show for `CC(C)NCC(O)COc1ccc2c(c1)CCC2` (stereo not given)?
GPR151 ag: inactive; MITF inh: inactive; TEAD-YAP inh: inactive; FBW7 act: inactive

What do the screens show for `O=C(Nc1ccc2c(c1)OCO2)c1cnc(NCCN2CCOCC2)s1`?
GPR151 ag: inactive; MITF inh: 51.6; TEAD-YAP inh: inactive; FBW7 act: inactive; MITF confirm: inactive; AlphaScreen intf2: inactive

What do the screens show for `CC(=O)Nc1nc(-c2ccc3c(c2)CCO3)cs1`?
GPR151 ag: inactive; MITF inh: inactive; TEAD-YAP inh: inactive; FBW7 act: inactive

What do the screens show for `O=C(c1cccnc1)N1CCN(Cc2ccccc2Br)CC1`?
GPR151 ag: inactive; MITF inh: inactive; TEAD-YAP inh: inactive; FBW7 act: inactive

Results for CCCCOc1ccc(OCCOCCN2CCN(CC)CC2)cc1 ?
GPR151 ag: inactive; MITF inh: 65.3; TEAD-YAP inh: inactive; FBW7 act: inactive; MITF confirm: inactive; AlphaScreen intf2: inactive

Results for FC(F)(F)c1nn2cc(-c3ccccc3)nc2s1 ?
GPR151 ag: inactive; MITF inh: inactive; TEAD-YAP inh: inactive; FBW7 act: inactive

What do the screens show for `CC1(Cc2c[nH]c3ccccc23)OCCS1` (stereo not given)?
GPR151 ag: inactive; MITF inh: inactive; TEAD-YAP inh: inactive; FBW7 act: inactive

What do the screens show for `COC(=O)c1ccc(C(=O)OC)c(NC(=O)CSc2nnc3ccccn23)c1`?
GPR151 ag: inactive; MITF inh: inactive; TEAD-YAP inh: inactive; FBW7 act: inactive
